Source: PubChem (National Center for Advancing Translational Sciences (NCATS))
This is a sample that favours compounds with a hit; in the whole collection about 10% have one here.
JMJD2A Tudor: qHTS Assay for Inhibitors of JMJD2A-Tudor Domain; hit rate 4.4% among 390,000; Lysine-specific demethylase 4A (Homo sapiens), O75164; AlphaScreen JMJD2A-Tudor / H3K4me3 peptide binding; Potency, µM (top dose mostly 114 µM), for the others: top-dose activity change, negative = inhibition, actives largely listed as inhibitors; further: potency means the concentration at half of the fitted maximal effect; on the % scale 0 is the no-effect control and ±100 the full control effect; nearly all actives have a fitted effect of over 50% in size
HP1b chromo inh: HTS for Inhibitors of HP1-beta Chromodomain Interactions with Methylated Histone Tails; AlphaScreen HP1-beta / biotin-H3K9me3 peptide binding; Potency, µM (highest dose often 114 µM), inactives show at the top dose activity change, negative = inhibition, actives largely listed as inhibitors; hit rate 0.56% among 390,000; AID 540317, 2011; further: potency means the concentration at half of the fitted maximal effect; nearly all actives have a fitted effect of over 70% in size
Target sequence (P83916 whole entry, looked up): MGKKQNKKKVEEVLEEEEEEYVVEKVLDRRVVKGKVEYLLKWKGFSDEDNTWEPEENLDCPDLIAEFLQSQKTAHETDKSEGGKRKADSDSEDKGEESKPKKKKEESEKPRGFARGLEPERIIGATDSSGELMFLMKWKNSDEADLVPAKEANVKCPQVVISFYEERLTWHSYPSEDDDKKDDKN
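AlphaScreen: HP1-beta (50 nM) preformed 30 min with biotin-H3(1-18)K9me3 peptide (50 nM) in PBS pH 7.4, 0.01% Tween-20. Compound added for 30 min at RT, then streptavidin donor/nickel chelate acceptor beads (10 ug/mL) for 30 min.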
BAZ2B inh: qHTS Assay for Inhibitors of BAZ2B | Bromodomain adjacent to zinc finger domain protein 2B (Homo sapiens), Q9UIF8 | AlphaScreen BAZ2B-H3K14Ac peptide displacement | Potency, µM (titrated, usually from 114 µM), for inactives: top-dose activity change, negative = inhibition, usual class: inhibitors | hit rate 4.4% among 360,000 | AID 504333, 2011; further: potency means the concentration at half of the fitted maximal effect; on the % scale 0 is the no-effect control and ±100 the full control effect; nearly all actives have a fitted effect of over 60% in size
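Inhibition is scored as reduced AlphaScreen emission. The BAZ2B/b-H3(5-23)K14Ac complex (50 nM each) in PBS pH 7.4, 0.01% Tween-20 meets compound (up to 110 uM) for 30 min at RT before bead addition.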
Six1-Eya2 blk: qHTS Assay for Inhibitors of the Six1/Eya2 Interaction. Homeobox protein SIX1 (Homo sapiens) + Protein phosphatase EYA2 (Homo sapiens), …. AlphaScreen GST-Six1/His-Eya2 binding, biochemical; stronger effect = lower value. activity change, % (no concentration beside the values). hit rate 0.56% among 360,000. AID 651725, 2012; in the data active means activity change below about -65%; inconclusive means mostly about -30% to -63%; further: on the % scale 0 is the no-effect control and ±100 the full control effect
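Homogeneous AlphaScreen proximity assay pairing GST-Six1 with His-tagged Eya2 (added as 5X mix: 250 nM and 500 nM) in 50 mM Tris pH 8.0, 300 mM NaCl, 1 mM TCEP. Glutathione donor and nickel acceptor beads; 1 h, 37 °C, dark.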
CtBP-E1A inh: qHTS Assay for Inhibitors of the CtBP/E1A Interaction; activity change, % (no concentration beside the values); AlphaScreen GST-E1A/His-CtBP binding, 1536-well; stronger effect = lower value; hit rate 0.49% among 340,000; CtBP / adenovirus E1A interaction (AlphaScreen); in the data active means activity change below about -65%; inconclusive means mostly about -30% to -63%; further: on the % scale 0 is the no-effect control and ±100 the full control effect
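Homogeneous bead-based format: GST-tagged E1A captured on glutathione donor beads, His-tagged CtBP on nickel acceptor beads; compounds precede bead addition by 2 h at 37 °C.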
G9a inh: qHTS Assay for Inhibitors of Histone Lysine Methyltransferase G9a; G9a H3K9 monomethylation, AlphaScreen, 2 h; Histone-lysine N-methyltransferase EHMT2 (Homo sapiens), Q96KQ7; AID 504332, 2011; Potency, µM (series often up to 102 µM), for inactives: at the top dose activity, negative = inhibition, most hits filed as inhibitors; hit rate 8.8% among 350,000; further: potency means the concentration at half of the fitted maximal effect; on the % scale 0 is the no-effect control and ±100 the full control effect; nearly all actives have a fitted effect of over 75% in size
Target sequence (Q96KQ7 913-1193 limits assumed): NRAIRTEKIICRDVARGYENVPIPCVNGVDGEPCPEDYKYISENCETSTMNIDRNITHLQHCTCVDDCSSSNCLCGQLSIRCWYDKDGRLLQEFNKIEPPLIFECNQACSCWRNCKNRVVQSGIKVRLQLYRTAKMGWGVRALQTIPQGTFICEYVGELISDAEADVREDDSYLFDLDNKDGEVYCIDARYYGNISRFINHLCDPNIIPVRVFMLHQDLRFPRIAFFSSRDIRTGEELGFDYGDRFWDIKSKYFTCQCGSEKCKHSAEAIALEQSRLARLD
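G9a (20 nM) preincubated 15 min RT with compounds, then 500 nM biotinylated H3K9 peptide and 20 uM SAM added; 2 h RT reaction. Monomethyl-H3K9 product detected by AlphaScreen with anti-H3K9me1 antibody, streptavidin donor and anti-rabbit IgG acceptor beads.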
An asterisk follows results filed as active; ? = inconclusive; . = no result shown; [ ] = dose if it differs, or a comment. Unless noted, the call rests on the fitted dose curve; in most records, active means well fitted inhibition curve with a large enough effect; inconclusive means small, poorly fitted or top-dose-only effect; inactive means no such curve, though single readings can be large or run the other way.

SMILES	JMJD2A Tudor	HP1b chromo inh	BAZ2B inh	Six1-Eya2 blk	CtBP-E1A inh	G9a inh
Cc1ccccc1NC(=O)C1CCN(C(=O)c2cnn(-c3ccccc3)c2-n2cccc2)CC1	-14%	8%	-2%	.	.	11%[59 µM]
CC(C)(C)OC(=O)N1Cc2ccccc2C[C@H]1C(=O)N1CCC[C@H]1C(=O)O	-3%	6%	2%	6	5	18µM*
CCCCN(C)C(=S)Nc1ccc2nc(N3CCN(CC)CC3)cc(C)c2c1	-7%[11.4 µM]	14%	-29%	-1	-15	45µM*
CN(C)c1cccc(C(=O)NCc2ccccc2Cl)c1	?	-2%	50µM*	7	-21	-47%
O=C(c1ccccc1)N1N=C(c2ccccc2)CC1c1ccccc1O (stereo not drawn)	11µM*	?	?	-18	4	?
CCCS(=O)(=O)c1ncc(Cl)c(C(=O)Nc2ccc(S(=O)(=O)Nc3ncccn3)cc2)n1	-3%	63%	-18%	-83*	-77*	18µM*
CCc1ccccc1NC(=O)CCS(=O)(=O)c1ccc(Br)cc1	?	?	79µM*	0	7	50µM*
CC(/C=N/n1c(-c2cccnc2)n[nH]c1=S)=C\c1ccco1	4µM*	-33%	-35%	-14	-14	1.3µM*
Cc1cc(C)cc(-n2c(SCC(=O)N3CCOCC3)nc3c([nH]c4ccccc43)c2=O)c1	-5%	51%[57 µM]	34%	.	.	6%[59 µM]
COC(=O)c1cc2oc(C)cc2n1Cc1cccc(Cl)c1	17%	18%	-39%	.	.	14µM*
O=C(CSc1nc2ccccc2s1)Nn1cnnc1	-16%	41%	?	11	0	-25%[12.7 µM]
CCCCOc1ccc(S(=O)(=O)N2CCN(c3ccccc3OCC)CC2)cc1	-4%	83%	47%	.	.	36%[59 µM]
COc1ccc(-c2nc(CSc3nncn4c3cc3oc(C)cc34)c(C)o2)cc1	-23%	34%	-31%	.	.	-9%[59 µM]
CC(C)N(Cc1ccccc1)C(=O)Cn1ncc2c([nH]c3ccccc32)c1=O	-16%	13%	-2%	.	.	-4%[59 µM]
N#Cc1ccccc1CSc1nc2ccc(NC(=O)c3ccccc3C(=O)O)cc2s1	-32%	26%	?	0	-16	?
COc1ccccc1-n1c(CNC(=O)c2ccco2)n[nH]c1=S	?	42%	-2%	4	10	25µM*
COc1ccc(CSc2nnc3[nH]c(=O)cc(N)n23)cc1	-16%[11.4 µM]	2%	-22%	-11	.	35µM*
C=CCNC(=O)CN1CCN(C(c2ccccc2)c2ccccc2)CC1	20µM*	?	50µM*	4	-4	11µM*
CC(C)OCCCNC(=O)c1cc(-c2cccs2)nc2ccccc12	0%	43%	1%	-5	1	22%[0.501 µM]
COCCCN1CN=C(Nc2nc3ccccc3o2)NC1	13µM*	3%	-5%	-17	-5	?
CCCCCCC(=O)Nc1nc(C)c(-c2csc(Nc3cc(OC)ccc3OC)n2)s1	50µM*	-13%	?	-13	-14	?
Cc1ccc(Cl)cc1N1CCN(C(=O)Cn2ncc3c([nH]c4ccccc43)c2=O)CC1	-14%	3%	1%	.	.	1%[59 µM]
O=C(NCc1ccc2c(c1)CCN2C(=O)c1ccccc1)Nc1cccc(C(F)(F)F)c1	-20%	1%[57 µM]	-1%	.	.	-13%[59 µM]
Cc1cc2c(s1)c1cnn(Cc3ccc(Cl)c(F)c3)c(=O)c1n2C	-25%	.	.	.	.	.
C/C(=N\NC(=O)COc1ccccc1-c1ccccc1)c1ccccn1	10%	46%	56µM*	-65*	-25	-8%
SMILES	JMJD2A Tudor	HP1b chromo inh	BAZ2B inh	Six1-Eya2 blk	CtBP-E1A inh	G9a inh
COc1ccc(NC(=O)Nc2cccs2)cc1OC	?	-24%	?	-7	0	45µM*
COc1cccc(C(=O)NCCS(=O)(=O)NCc2ccccn2)c1	2.5µM*	-2%	-3%	6	-1	?
COc1ccc(NC(=O)c2cccc(N3C(=O)c4ccc(C(=O)Nc5ccc(OC)c(O)c5)cc4C3=O)c2)cc1O	?	-6%	-19%	?	-66*	15%
COC(=O)Sc1nc(N2CCOCC2)c2c(c1C#N)CC(C)(C)OC2	?	63%	10%	-3	2	7.9µM*
COc1cccc(OCCCCCN2CCOCC2)c1	-14%	10%	-3%	2	4	-100%
CC1CCN(S(=O)(=O)c2ccc(S(=O)(=O)N3CCC4(CC3)OCCO4)cc2)CC1	0%	17%	-6%	-1	8	11µM*
Nc1n[nH]c(N)c1N=Nc1cccc(F)c1	?	-17%	40µM*	-18	11	?
COc1ccc(C(=O)Nc2ccccc2C(=O)NCc2cccnc2)cc1OC	-10%	39%	-15%	-2	5	71µM*
O=C(CSc1ccc2c(c1)OCCO2)Nc1ccc(Cl)cn1	5%	50%	34%	-1	11	10%[59 µM]
CCc1ccc(S(=O)(=O)c2nnn3c2nc(NCc2ccccc2)c2cc(Cl)ccc23)cc1	8%	24%	3%	.	.	13%[59 µM]
C/C=C/c1ccc(OCCOCCNCc2ccccc2)c(OC)c1	28µM*	-12%	50µM*	-12	.	7.9µM*
CC(C)CCNC(=O)c1ccc(NC(=O)N2CCCCc3ccccc32)cc1	7%	38%	-2%	.	.	7%[59 µM]
COc1ccc(C(=O)Nc2ccc(N3CCOCC3)cc2)cc1S(=O)(=O)N1CCOCC1	-7%	29%	-3%	-4	12	56µM*
COc1ccc(-c2noc(-c3ccccc3NC(=O)c3cc(OC)c(OC)c(OC)c3)n2)cc1	-1%	25%	-1%	.	.	?
COc1ccc(N2CCN(Cc3oc(CO)cc(=O)c3O)CC2)cc1	?	46%	?	-5	-7	?
COc1ccc(NC2CCCN(C(=O)COc3ccc(Cl)cc3C)C2)cc1OC (stereo not drawn)	?	-38%	?	-18	1	50µM*
O=c1cc(-c2ccccc2)n2c(SCc3c(F)cccc3Cl)nnc2[nH]1	-7%	9%	0%	.	.	-1%[59 µM]
S=C(NCc1ccccn1)Nc1cccc(Cl)c1	?	12%	-3%	4	-3	17%[0.501 µM]
O=C1CCCC2=C1C(c1ccccc1Cl)N=C(Nc1nc3ccccc3o1)N2 (stereo not drawn)	-22%	.	.	.	.	.
CS(=O)(=O)N1CCC(n2c(C(F)(F)F)nc3cccnc32)CC1	2%	40%	4%	.	.	2%[59 µM]
CC(C)c1ccc2c(c1)C(c1ccc(N3CCOCC3)cc1)=NNC(c1cccs1)=N2	?	-17%	?	-23	-4	45µM*
